# Bioassay records: PubChem BioAssay, National Center for Advancing Translational Sciences (NCATS)
# FLuc modulator – inhibits or activates purified firefly luciferase, miR-21 counter-screen. P08659. AID 588342. purified FLuc, Km substrates, luminescence inhibition. Potency, µM (doses to about 57.5 µM), usual class: inhibitors. 6.9% of 360,000 active; further: nearly all actives have a fitted effect of over 55% in size
# Target sequence (P08659 whole entry, looked up): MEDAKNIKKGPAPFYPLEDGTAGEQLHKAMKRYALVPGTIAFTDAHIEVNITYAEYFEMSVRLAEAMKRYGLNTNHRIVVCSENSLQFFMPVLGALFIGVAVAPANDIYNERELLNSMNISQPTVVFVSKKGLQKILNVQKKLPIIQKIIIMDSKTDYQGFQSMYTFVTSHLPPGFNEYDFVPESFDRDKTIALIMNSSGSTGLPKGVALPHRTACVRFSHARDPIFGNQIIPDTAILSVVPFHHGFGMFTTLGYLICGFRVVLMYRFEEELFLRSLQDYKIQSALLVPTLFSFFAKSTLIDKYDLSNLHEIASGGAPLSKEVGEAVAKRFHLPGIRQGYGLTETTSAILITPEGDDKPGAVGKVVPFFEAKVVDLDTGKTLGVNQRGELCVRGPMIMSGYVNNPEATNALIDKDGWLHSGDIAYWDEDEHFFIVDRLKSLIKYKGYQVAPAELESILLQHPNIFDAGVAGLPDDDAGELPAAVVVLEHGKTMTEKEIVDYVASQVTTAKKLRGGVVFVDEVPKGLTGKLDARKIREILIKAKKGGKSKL
#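 Purified P. pyralis luciferase, 10 nM final, with Km-level 10 uM D-luciferin and 10 uM ATP in 50 mM Tris acetate pH 7.5, 10 mM Mg acetate, 0.01% Tween-20, 0.05% BSA; 6-point qHTS titration about 60 µM downward; luminescence read.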
# NPC1 promoter act – activators of NPC1 promoter; Huh7 NPC1 promoter luciferase reporter, 24 h; Potency, µM (series often up to 9.22 µM), most hits filed as activators; 2.4% of 320,000 active; AID 485313; further: nearly all actives have a fitted effect of over 60% in size
#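 NPC1 promoter–luciferase Huh7 cells; 24 h compound; luminescence.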
# Luc counter – blocks Kinase-Glo luciferase, a counter-screen artifact; 0.28% of 200,000 active; Kinase-Glo luciferase, ATP luminescence, 8 min; Potency, µM (highest dose often 38.3 µM), usual class: inhibitors; AID 1379; further: nearly all actives have a fitted effect of over 60% in size
#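 Compounds were added to a substrate mix at pH 7.2 (50 mM imidazole, 10 uM ATP, within the enzyme's linear range), followed by Kinase-Glo detection reagent; luminescence was measured after 8 minutes at ambient temperature.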
# Rab9 prom act – Rab9 promoter activation; 2.8% of 320,000 active; Potency, µM (doses to about 9.22 µM), most hits filed as activators; Huh7 Rab9 promoter-luciferase reporter, luminescence, 24 h; AID 485297; further: nearly all actives have a fitted effect of over 60% in size
#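 Measured in stably transfected Huh7 cells bearing a Rab9 promoter–luciferase construct: 24 h compound treatment at 37 °C, followed by luminescence detection.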
# SMN2 splice enh – increases expression of the SMN2 splice variant | HEK293 SMN2-luciferase splicing reporter, luminescence, 30-36 h | 2.8% of 210,000 active | Potency, µM (doses to about 46.1 µM), most hits filed as activators | AID 1458; further: nearly all actives have a fitted effect of over 55% in size
#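 HEK293 cells carry an SMN2 minigene-luciferase reporter in which exon 7 inclusion puts luciferase in frame. Cells were seeded at 2000 cells/well, attached for 10-12 hours, then exposed to compounds for 30-36 hours at 37C before ONE-Glo luminescence.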
# ELG1 genotoxic – genotoxicity induction in ELG1-luciferase HEK293T cells; HEK293T ELG1-luciferase reporter, luminescence, 16 h; Potency, µM (doses to about 46 µM), most hits filed as activators; 1.3% of 330,000 active; further: nearly all actives have a fitted effect of over 60% in size
#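 Step 1: seed 2,000 HEK293T ELG1-luciferase cells per well. Step 2: add compound or DMSO, incubate 16 hr at 37 °C. Step 3: ONE-Glo, 30 min at room temperature, read luminescence.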
# Numbers stand for hits; i = inactive; ? = inconclusive; nt = no result shown; [ ] = remark or other dose. Rows were chosen to be rich in hits. Some 7.3% of all compounds tested hit in one or more screens of this group. The call rests on the fitted dose curve; in most records, active means well fitted curve in the direction sought with a large enough effect; inconclusive means small, poorly fitted or top-dose-only effect, or another doubt; inactive means no such curve, though single readings can be large; an effect the other way counts as inactive or inconclusive.
SMILES,FLuc modulator,NPC1 promoter act,Luc counter,Rab9 prom act,SMN2 splice enh,ELG1 genotoxic
Cc1ccc(C(=O)N/C(=C\c2ccc(Br)cc2)c2nc(=S)[nH][nH]2)cc1,?,i,i,i,i,i
CCOc1ccc(/C=N/NC(=O)c2cc3c(OC)cc(OC)c(OC)c3[nH]2)cc1,?,i,nt,i[1.84 µM],nt,i
CC1(C)CC(=O)/C(=N/Nc2ccc(Cl)cc2)CO1,6.7µM,1.8µM,nt,1.8µM,nt,?
CCOc1cc(CNC(=O)NC2COc3ccc(OC)cc3C2)cc(OCC)c1OCC (stereo unspecified),i,nt,nt,nt,nt,nt
Cc1nc(NCc2ccco2)c2c3c(sc2n1)CCC3,i,i,i,i,22µM,i
CCCCCN(C(=O)CSc1n[nH]c(-c2ccc(C)cc2)n1)c1c(N)n(CCCC)c(=O)[nH]c1=O,2.7µM,i,nt,i,nt,i
CCN(C(=O)Cn1c(=O)oc2cc(S(=O)(=O)N3CCCCCC3)ccc21)c1cccc(C)c1,i,nt,nt,nt,i,nt
Clc1ccc(-n2c(Cc3ccccc3)nnc2SCc2nc(-c3cccs3)no2)cc1,i,nt,nt,nt,i,nt
CCOc1ccc(C(=O)NCc2ccccn2)cc1,?,i,i,i,i,?
Cn1c([N+](=O)[O-])cnc1CN1CCN(CCO)CC1,nt,nt,i[7.66 µM],nt,i[9.22 µM],nt
Cc1cccc(NS(=O)(=O)c2ccc(C)c(C(=O)OCC(=O)Nc3cc(C)on3)c2)c1,i,i,i,i,20µM,i
CCOc1ccc(/C=N/O)cc1,i,i,i,i,i,?
O=C(Cc1ccc(Cl)cc1)Nc1ccc(N2CCN(C(=O)c3ccco3)CC2)cc1,i,i,i,i,i,i
Cc1ccc(NC(=O)c2c(C)nc(Nc3nc4ccccc4o3)nc2C)cc1,i,i,i,i,i,i
COc1ccc2c(c1)O[C@H](c1ccc3c(c1)OCO3)[C@@H](OC(=O)NCc1ccc3c(c1)OCO3)C2=O,nt,nt,i,nt,i,nt
O=C(CNC(=O)c1ccc(Br)o1)NC12CC3CC(CC(C3)C1)C2,i,i,nt,i,nt,i
CC(C)c1ccc(NCCC(=O)c2cccs2)cc1,12µM,?,i,?,i,?
Fc1ccccc1Nc1nc2ccccc2o1,1.5µM,0.71µM,nt,0.4µM,nt,2.1µM
O=C(Nc1nc(-c2ccco2)cs1)c1ccccc1,11µM,?,i,?,i,?
O=C(CS(=O)(=O)c1ccc(F)cc1)Nc1nnc(-c2cccs2)o1,i,i,nt,i,nt,i
CCOC(=O)C1=C(c2ccccc2)NC(N)=NC1c1ccc(OCc2ccc(Cl)cc2)c(OC)c1 (stereo unspecified),13µM,i,nt,i,nt,i
O=C(NC(=S)Nc1ccc(N2CCOCC2)c(Cl)c1)c1cccs1,19µM,?,i,?,i,i
CC(=O)Oc1ccc2nc(-c3cccs3)oc(=O)c2c1,?,i,i,i,i,i
COc1ccc2nc(-c3ccccc3)cc(C(=O)OCC(=O)N3CCCCC3)c2c1,21µM,i,nt,i,nt,i
O=C(NCc1ccc(F)cc1)C1CCCN(c2nc3ccsc3c(=O)s2)C1 (stereo unspecified),i,i,i,i,i,i
SMILES,FLuc modulator,NPC1 promoter act,Luc counter,Rab9 prom act,SMN2 splice enh,ELG1 genotoxic
COC(=O)[C@@H](NC(=O)O[C@@H]1C(=O)c2cc(OC)ccc2O[C@H]1c1ccc(OC)c(Br)c1)C(C)C,nt,nt,i,nt,i,nt
O=C(Nc1ccccc1-c1nc2ccccc2s1)c1ccc(F)cc1,i,nt,nt,nt,i,nt
Cc1cc(C)cc(NC(=O)C2CCCN(S(=O)(=O)c3cccc4nsnc34)C2)c1 (stereo unspecified),i,nt,nt,nt,i,nt
CCN(c1ccccc1)c1ncnc2c1cnn2-c1ccc(OC)cc1,6.7µM,nt,nt,nt,nt,nt
O=C(c1ccc2c(c1)OCCO2)N(Cc1cccnc1)c1nc2ccc(F)cc2s1,17µM,nt,nt,nt,nt,nt
Cc1cc(/C=C\c2nc(O)c([N+](=O)[O-])c(=O)[nH]2)c(C)n1-c1ccccc1,10.7µM,i,i,i,i,i
Cc1cccc(NCCC(=O)c2ccc([N+](=O)[O-])cc2)c1C,i,i,i,i,i,i
Cc1ccc(S(=O)(=O)N=Nc2c(O)[nH]c3cc(O)c(C(=O)O)cc23)cc1,nt,nt,i[7.66 µM],nt,i[9.22 µM],nt
NC(=O)c1cccc2ccccc12,i,i,nt,i,nt,i
CCc1cccc(-n2c(=O)c3cccnc3n2CC(=O)NCc2ccccc2Cl)c1,i,nt,nt,nt,nt,nt
c1ccc(N2CCN(c3ncnc4[nH]ncc34)CC2)cc1,i,nt,nt,nt,nt,nt
CCCCC(=O)OCC(=O)c1ccc(OCC)cc1,0.85µM,i,i,i,i,i
O=C(NCCc1cn2ccccc2n1)c1ccccc1F,i,i,i,i,i,i
O=C(Nc1ncccc1O)c1ccc(OCC2CCCO2)cc1 (stereo unspecified),7.6µM,0.79µM,nt,0.79µM,nt,1.2µM
N#C/C(=C\c1ccc(N2CCOCC2)cc1)c1ccccc1,?,2.8µM,i,1µM,3.2µM,4.1µM
Cc1ccn2cc(CNC(=O)c3cccc(C(F)(F)F)c3)nc2c1,i,nt,nt,nt,nt,nt
O=C(c1cc2nc(-c3ccco3)cc(C(F)(F)F)n2n1)N1CCN(c2ccccc2)CC1,i,i,i,i,i,i
O=C(N/N=C/c1ccc(Cl)cc1)Nc1ccccc1,4.3µM,?,i,?,?,?
Cn1ccsc1=NC(=O)c1ccc(CS(C)(=O)=O)cc1,?,i,nt,i,nt,i
Cc1cc2nc(/C=C/c3cccnc3)[nH]c2cc1C,2.4µM,?,nt,?,nt,2.3µM
COC(=O)c1ccc(COc2cc(C)ccc2C)o1,10.7µM,i,nt,i,nt,?
CCOC(=O)c1sc(NC(=O)C2CCC2)cc1C,12µM,?,i,?,16µM,?
CC(C)CCNC(=O)CN1C(=O)CCn2nc(-c3cn(C)c4ccccc34)cc21,i,nt,nt,nt,nt,nt
COCCN=c1scc(-c2ccco2)n1/N=C/c1ccc(O)c(O)c1O,16.9µM,i,i,i,i,i
O=C(Nc1nc2c(F)cc(F)cc2s1)c1ccc([N+](=O)[O-])o1,17µM,2.2µM,nt,1.6µM,nt,i
SMILES,FLuc modulator,NPC1 promoter act,Luc counter,Rab9 prom act,SMN2 splice enh,ELG1 genotoxic
CCOC(=O)c1c(C)[nH]c(N=Nc2ccc(C)cc2)c1C,3.8µM,1µM,i,1.4µM,13µM,3.2µM
O=C(Nc1ccccc1)Nc1cccc(-c2cn3cccnc3n2)c1,9.53µM,i,i,?,i,i
COC1=C(C(=O)c2ccccc2)C(=O)C2(CC=C(C)C)C[C@H](C(=O)OCC(F)(F)F)C(C)(C)[C@@]1(CC=C(C)C)C2=O (tested in a mixture with another compound),nt,nt,i,nt,i,nt
Cc1c(/C=C/C(=O)c2ccc(C(C)C)cc2)cnn1C,1.9µM,i,i,?,i,?
COc1nc(C)ccc1-c1noc(-c2cccs2)n1,1.51µM,0.562µM,nt,0.501µM,nt,?
COc1ccc(Cl)cc1-c1nc(-c2ccc(NC(=O)c3cccs3)cc2)no1,15µM,i,i,?,i,i
Cc1cc(C)c2oc(-c3cccc(NC(=O)c4ccc(Br)o4)c3)nc2c1,?,nt,nt,nt,i,nt
O=C(Nc1cc(-c2ccccc2)[nH]n1)c1ccccc1F,8.5µM,1.8µM,nt,1.4µM,nt,?
